Data from PubChem BioAssay (NCATS).
“And” between values parts separate entries of the source, which are not always exact repeats. Identical values can stand only once. Records with an inconclusive call do not appear. The source made the active and inactive calls. The call rests on the fitted dose curve.

Key:
[1] = Primary qHTS for inhibitors of SARS-S pseudo-typed particle cell entry (AID 1479145); details: outcome: dose series up to 57.1 µM unless noted; further: nearly all actives have a fitted effect of over 45% in size; on activity change, negative = inhibition: on the % scale 0 is the no-effect control and ±100 the full control effect
[2] = Primary qHTS for Huh7 cytotoxicity: counterscreen for inhibitors of MERS-S pseudotyped particle cell entry (AID 1479147); details: outcome: dose series up to 57.1 µM unless noted; on activity change, negative = cytotoxicity: on the % scale 0 is the no-effect control and ±100 the full control effect
[3] = Primary qHTS for inhibitors of MERS-S pseudo-typed particle cell entry (AID 1479149); details: outcome: dose series up to 57.1 µM unless noted; further: nearly all actives have a fitted effect of over 60% in size
[4] = Primary qHTS for Vero E6 cytotoxicity: counterscreen for inhibitors of SARS-S pseudo-typed particle cell entry (AID 1479150); details: outcome: dose series up to 57.1 µM unless noted; on activity change, negative = cytotoxicity: on the % scale 0 is the no-effect control and ±100 the full control effect
[5] = Cytotoxicity counterscreen for inhibitors of SARS-CoV-2 cell entry (AID 1645845); details: outcome: dose series up to 57.1 µM unless noted; further: nearly all actives have a fitted effect of over 50% in size; on activity change, negative = cytotoxicity: on the % scale 0 is the no-effect control and ±100 the full control effect
Method in brief: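 48 h compound treatment (after 1 h preincubation), HEK293-ACE2 cells, 37 C/5% CO2; ATP luminescence endpoint; normalized to cell wells and media blanks.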

[6] = Primary qHTS to identify inhibitors of SARS-CoV-2 cell entry (AID 1645846); details: SARS-CoV-2 pseudovirus cell entry assay, luminescence; activity change, negative = inhibition: at 57.1 µM (top of the series) unless noted; further: nearly all actives have a fitted effect of over 45% in size
Method in brief: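 HEK293-ACE2 (Expi293F, stable hACE2), 1500 cells/well, o/n 37C; cpd 23 nL pin, 1 h; MLV-PP w/ SARS-CoV-2-S (Wuhan-Hu-1, Δ19 C-term); 48 h 37C; Bright-Glo luminescence; normalized vs S-PP and bald PP.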

FC(F)(F)C(F)(F)C(F)(F)C(F)(F)C(F)(F)C(F)(F)F
inactive: Potency [1] | Potency [2] | Potency [3] | Potency [4] | Potency [5]

CS(=O)(=O)OCC(O)C(O)COS(C)(=O)=O (stereo unspecified)
inactive: Potency [1] | Potency [2] | Potency [3] | Potency [4] | Potency [5]

CN1CC(O)c2cc(N=NC(N)=O)c(O)cc21 (stereo unspecified)
inactive: Potency [1] | Potency [2] | Potency [3] | Potency [4] | Potency [5]

CC(C)(C)NC(=O)[C@H]1CC[C@H]2[C@@H]3CC=C4C=C(C(=O)O)CC[C@]4(C)[C@H]3CC[C@]12C
inactive: Potency [1] | Potency [2] | Potency [3] | Potency [4] | Potency [5]

[2H]C([2H])([2H])C(CCC[C@@H](C)[C@H]1CC[C@H]2/C(=C/C=C3\C[C@@H](O)C[C@H](O)C3=C)CCC[C@]12C)C([2H])([2H])[2H]
inactive: Potency [1] | Potency [2] | Potency [3] | Potency [4] | Potency [5]

CCN1CCN(C(=O)N[C@@H](C(=O)N[C@]2(OC)C(=O)N3C(C(=O)O)=C(CSc4nnnn4C)CS[C@@H]32)[C@H](C)O)C(=O)C1=O
inactive: Potency [1] | Potency [2] | Potency [3] | Potency [4] | Potency [5]

CN(C)CC(=O)O
inactive: Potency [1] | Potency [2] | Potency [3] | Potency [4] | Potency [5]

CCOC(=O)COc1ccc2c(=O)cc(-c3ccccc3)oc2c1
inactive: Potency [1] | Potency [2] | Potency [3] | Potency [4] | Potency [5]

CCCCc1cc2c(=O)c(C(=O)OC)c[nH]c2cc1OCc1ccccc1
inactive: Potency [1] | Potency [2] | Potency [3] | Potency [4] | Potency [5]

CCC(=C(CC)c1ccc(OP(=O)(O)O)cc1)c1ccc(OP(=O)(O)O)cc1
inactive: activity change, negative = inhibition [1] -9.86% [at 0.573 µM] | outcome [2] inactive [at 0.573 µM] | outcome [3] inactive [at 0.573 µM] | activity change, negative = cytotoxicity [4] -3.89% [at 0.573 µM] | activity change, negative = cytotoxicity [5] 1.12% [at 0.702 µM]

ClCC1CO1 (stereo unspecified) (tested in a mixture with another compound)
inactive: Potency [1] | Potency [2] | Potency [3] | Potency [4] | Potency [5]

CCC1(C)OC(=O)N(C)C1=O (stereo unspecified)
inactive: Potency [1] | Potency [2] | Potency [3] | Potency [4] | Potency [5]

OCc1cc(C(O)CNCCCCCCOCCOCc2c(Cl)cccc2Cl)ccc1O (stereo unspecified)
inactive: Potency [1] | Potency [2] | Potency [3] | Potency [4] | Potency [5]

CC1=C(C(=O)OCCN(Cc2ccccc2)c2ccccc2)C(c2cccc([N+](=O)[O-])c2)C(P2(=O)OCC(C)(C)CO2)=C(C)N1 (stereo unspecified)
inactive: Potency [1] | Potency [2] | Potency [3] | Potency [4] | Potency [5]

O=C(O)CSc1nnc(Br)n1-c1ccc(C2CC2)c2ccccc12
inactive: Potency [1] | Potency [2] | Potency [3] | Potency [4] | Potency [5]

CC(C)CCC[C@@H](C)[C@H]1CC[C@H]2[C@@H]3CC[C@H]4C[C@@H](O)CC[C@]4(C)[C@@H]3CC[C@]12C
inactive: Potency [1] | Potency [2] | Potency [3] | Potency [4] | Potency [5]

CC(C)C[C@H](NC(=O)[C@@H](Cc1c[nH]c2ccccc12)NC(=O)[C@H](Cc1ccc(O)cc1)NC(=O)[C@H](CO)NC(=O)[C@H](Cc1c[nH]c2ccccc12)NC(=O)[C@H](Cc1cnc[nH]1)NC(=O)[C@@H]1CCC(=O)N1)C(=O)N[C@@H](CCCN=C(N)N)C(=O)N1CCC[C@H]1C(=O)NCC(N)=O
inactive: Potency [1] | Potency [2] | Potency [3] | Potency [4] | Potency [5]

COCC1=C(C(=O)OC(C)OC(=O)OC(C)C)N2C(=O)[C@@H](NC(=O)/C(=N/OC)c3csc(N)n3)[C@H]2SC1 (stereo partly specified)
inactive: Potency [1] | Potency [2] | Potency [3] | Potency [4] | Potency [5]

CC(/C=C1\SC(=S)N(CC(=O)O)C1=O)=C\c1ccccc1
inactive: Potency [1] | Potency [2] | Potency [3] | Potency [4] | Potency [5]

CC(C)(C)c1ccc2c(S(=O)(=O)O)c(C(C)(C)C)ccc2c1
inactive: Potency [1] | Potency [2] | Potency [3] | Potency [4] | Potency [5]

CCCc1ccc(C(=O)O)cc1
inactive: Potency [1] | Potency [2] | Potency [3] | Potency [4] | Potency [5]

CC(C)(C)NC(=O)[C@@H]1C[C@@H]2CCCC[C@H]2CN1C[C@@H](O)[C@H](Cc1ccccc1)NC(=O)[C@H](CC(N)=O)NC(=O)c1ccc2ccccc2n1
inactive: Potency [1] | Potency [2] | Potency [3] | Potency [4] | Potency [5]

CC(=O)O[C@]1(C(C)=O)CC[C@H]2[C@@H]3C[C@H](C)C4=CC(=O)C=C[C@]4(C)[C@@]3(F)[C@@H](O)C[C@@]21C
inactive: Potency [1] | Potency [2] | Potency [3] | Potency [4] | Potency [5]

C[C@@H]1CCC[C@H](C)N1NC(=O)c1ccc(Cl)c(S(N)(=O)=O)c1
inactive: Potency [1] | Potency [2] | Potency [3] | Potency [4] | Potency [5]

CCOC(=O)[C@H](C)C[C@@H](Cc1ccc(-c2ccccc2)cc1)NC(=O)CCC(=O)O
inactive: Potency [1] | Potency [2] | Potency [3] | Potency [4] | Potency [5]

O=C(OC1C[C@@H]2CC3C[C@@H](C1)N2CC3=O)c1c[nH]c2ccccc12 (stereo partly specified)
inactive: Potency [1] | Potency [2] | Potency [3] | Potency [4] | Potency [5]

O=[N+]([O-])c1ccc(/C=C/c2cccc(CO)n2)o1
inactive: Potency [1] | Potency [2] | Potency [3] | Potency [4] | Potency [5]

CNC(=O)c1c(I)c(C(=O)NCC(=O)Nc2c(I)c(C(=O)O)c(I)c(C(=O)NCCO)c2I)c(I)c(N(C)C(C)=O)c1I
inactive: Potency [1] | Potency [2] | Potency [3] | Potency [4] | Potency [5]

CC(C)[C@H]1CC[C@H](C)C[C@H]1O
inactive: Potency [1] | Potency [2] | Potency [3] | Potency [4] | Potency [5]

C[N+](C)(C)CCOP(=O)([O-])OP(=O)(O)OC[C@H]1OC(n2ccc(N)nc2=O)[C@H](O)[C@@H]1O (stereo partly specified)
inactive: outcome [1] inactive [at 0.573 µM] | outcome [2] inactive [at 0.573 µM] | outcome [3] inactive [at 0.573 µM] | outcome [4] inactive [at 0.573 µM] | outcome [5] inactive [at 0.702 µM]

C[C@H]1CN(C[C@H](Cc2ccccc2)C(=O)NCC(=O)O)CC[C@@]1(C)c1cccc(O)c1
inactive: Potency [1] | Potency [2] | Potency [3] | Potency [4] | Potency [5]
-6.59% and -17.3%: activity change, negative = inhibition [6]

CCCCCCCCCCCCCC(=O)OCC(COP(=O)([O-])OCC[N+](C)(C)C)OC(=O)CCCCCCCCCCCCC (stereo unspecified)
inactive: Potency [1] | Potency [2] | Potency [3] | Potency [4] | Potency [5]
-12.7%: activity change, negative = inhibition [6]

O=c1[nH]cnc2c([C@@H]3N[C@H](CO)[C@@H](O)[C@H]3O)c[nH]c12
inactive: Potency [1] | Potency [2] | Potency [3] | Potency [4] | Potency [5]

COc1ccc2c(O[C@H]3CC4C(=O)N(C)CCCC/C=C\[C@@H]5C[C@@]5(C(=O)NS(=O)(=O)C5CC5)NC(=O)[C@@H]4C3)cc(-c3nc(C(C)C)cs3)nc2c1C (stereo partly specified)
inactive: Potency [1] | Potency [2] | Potency [3] | Potency [4] | Potency [5]

CC(=O)NC(C=O)C(O)C(O)[C@H](O)CO (stereo partly specified)
-0.156%: activity change, negative = inhibition [6]
inactive: Potency [1] | Potency [2] | Potency [3] | Potency [4] | Potency [5]

CC(=O)OCC(=O)[C@@]12OC3(CCCC3)O[C@@H]1C[C@H]1[C@@H]3CCC4=CC(=O)C=C[C@]4(C)[C@@]3(F)[C@@H](O)C[C@@]12C
inactive: Potency [1] | Potency [2] | Potency [3] | Potency [4] | Potency [5] | Potency [6]

O=P(O)(O)OP(=O)(O)O
-3.78%: activity change, negative = inhibition [6]
inactive: Potency [1] | Potency [2] | Potency [3] | Potency [4] | Potency [5]

C[C@]12CCC3=C4CCC(=O)C=C4CC[C@H]3[C@@H]1CC[C@@]2(O)CC#N
inactive: Potency [1] | Potency [2] | Potency [3] | Potency [4] | Potency [5]
-3.65%: activity change, negative = inhibition [6]

CC(C)OC(=O)CCC/C=C\C[C@@H]1[C@@H](CC[C@@H](O)CCc2ccccc2)[C@H](O)C[C@@H]1O
inactive: activity change, negative = inhibition [1] -26.3% [at 11.4 µM] | activity change, negative = cytotoxicity [2] -6.62% [at 11.4 µM] | outcome [3] inactive [at 11.4 µM] | activity change, negative = cytotoxicity [4] 3.55% [at 11.4 µM] | activity change, negative = cytotoxicity [5] -2.53% [at 11.3 µM]

C=CC[N+]1([C@H]2C[C@H]3[C@@H]4CC[C@H]5C[C@H](O)[C@@H](N6CCOCC6)C[C@]5(C)[C@H]4CC[C@]3(C)[C@H]2OC(C)=O)CCCC1
inactive: Potency [1] | Potency [2] | Potency [3] | Potency [4] | Potency [5]
-19.7% and -28.9%: activity change, negative = inhibition [6]

OCC(O)COc1ccc(Cl)cc1 (stereo unspecified)
-23.5% [at 171 µM]: activity change, negative = inhibition [6]
inactive: Potency [1] | Potency [2] | Potency [3] | Potency [4] | Potency [5]

CC[C@H]1OC(=O)C[C@@H](O)[C@H](C)[C@@H](OC2OC(C)C(O)C(N(C)C)C2O)[C@@H](CCN2CCCCC2)C[C@@H](C)C(=O)/C=C/C(C)=C/[C@@H]1CN1CCCCC1 (stereo partly specified)
inactive: Potency [1] | Potency [2] | Potency [3] | Potency [4] | Potency [5]

CC[C@H]1OC(=O)[C@H](C)[C@@H](O[C@H]2C[C@@](C)(OC)[C@@H](O)[C@H](C)O2)[C@H](C)[C@@H](O[C@@H]2O[C@H](C)C[C@H](N(C)C)[C@H]2O)C(C)(O)C[C@@H](C)/C(=N\OCOCCOC)[C@H](C)[C@@H](O)[C@]1(C)O (stereo partly specified)
inactive: Potency [1] | Potency [2] | Potency [3] | Potency [4] | Potency [5] | Potency [6]

CCOC(=O)O[C@]1(C(=O)COC(=O)CC)CC[C@H]2[C@@H]3CCC4=CC(=O)C=C[C@]4(C)[C@H]3[C@@H](O)C[C@@]21C
inactive: Potency [1] | Potency [2] | Potency [3] | Potency [4] | Potency [5] | Potency [6]

NC[C@@H]1O[C@H](O[C@H]2[C@H](O)[C@H](O[C@H]3[C@@H](O)[C@H](N)C[C@H](N)[C@H]3O[C@H]3O[C@H](CN)[C@H](O)[C@H](O)[C@H]3N)O[C@@H]2CO)[C@@H](N)[C@@H](O)[C@@H]1O
inactive: activity change, negative = inhibition [1] -20.9% [at 5.34 µM] | outcome [2] inactive [at 5.34 µM] | activity change, negative = inhibition [3] 3.6% [at 5.34 µM] | activity change, negative = cytotoxicity [4] -3.76% [at 5.34 µM] | activity change, negative = cytotoxicity [5] 2.87% [at 5.25 µM]
-25.4% [at 5.25 µM]: activity change, negative = inhibition [6]
